Seven compounds from PubChem BioAssay (Tox21) can be followed below.

Assay [1] addresses Thyrotropin-releasing hormone receptor (Homo sapiens) (UniProt P34981). The experiment in a line: qHTS assay to identify small molecule agonists of the thyrotropin-releasing hormone receptor (TRHR) signaling pathway (AID 1346891; calls by dose curve;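 further: HEK293 cells expressing TRHR with calcium dye readout; series mostly up to about 58 µM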). An outline of the steps:
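Overnight-plated (18 h, 37 °C, 5% CO2) TRHR-Hek293 cells; 2 h calcium dye at 37 °C; compound in DMSO; 3-min kinetic fluorescence read.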
On the technique in general: In qHTS, concentration-response curves come from the screen itself.

The nature of assay [2]: Human pregnane X receptor (PXR) small molecule agonists, qHTS cell viability counter screen (AID 1346977). Further: nearly all actives have a fitted effect of over 50% in size. The method in brief: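 After a 5hr pre-incubation, PXR-Luc HepG2 cells received compounds plus positive control in DMSO and were kept 24hr at 37C. Cell viability was quantified by fluorescence from CellTiter-Fluor added for the final hour.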
Assay [3] is described as follows: Caspase-3/7 induction in HepG2 cells by small molecules, qHTS assay (AID 1346978). Further: nearly all actives have a fitted effect of over 15% in size. The method in brief:
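Wild-type HepG2 cells, 2,000/well, settled 5 hr at 37 C and 5% CO2, then compound-treated for 17 hr; caspase-3/7 activity read by luminescent Caspase-Glo 3/7 after 30 min at room temperature.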

Assay [4] in a line: Caspase-3/7 induction in CHO-K1 cells by small molecules, qHTS cell viability counter screen (AID 1346979). Further: nearly all actives have a fitted effect of over 35% in size. An outline of the steps: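 Multiplexed with Caspase-Glo 3/7 in CHO-K1 cells, this counter screen added CellTiter-Fluor after 16hr of compound exposure and recorded fluorescence 1hr later.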
Assay [5] can be described thus: Caspase-3/7 induction in CHO-K1 cells by small molecules, qHTS assay (AID 1346980). Further: nearly all actives have a fitted effect of over 15% in size. An outline of the steps:
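Wild-type CHO-K1 cells exposed to compounds for 17hr at 37 C, 5% CO2. Caspase-3/7 activity then measured by Caspase-Glo 3/7 luminescence after 30min at room temperature.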

A short description of assay [6]: Caspase-3/7 induction in HepG2 cells by small molecules, qHTS cell viability counter screen (AID 1346981). Further: series mostly up to about 92 µM; nearly all actives have a fitted effect of over 30% in size. The method in brief: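 Treatment of HepG2 cells with DMSO-delivered compounds ran 16 hr at 37 C following a 5-hr pre-incubation of 2,000 cells/well. CellTiter-Fluor fluorescence, read after 1 hr, served as the viability measure in a qHTS format.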
The target in assay [7] is Nuclear receptor subfamily 1 group I member 2 (Homo sapiens) (UniProt O75469). The experiment in a line: Human pregnane X receptor (PXR) small molecule agonists, qHTS assay (AID 1346982). Further: nearly all actives have a fitted effect of over 35% in size. Further: potency means the concentration at half of the fitted maximal effect. An outline of the steps: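 Stable HepG2 line reporting PXR-mediated CYP3A4 expression via luciferase. Treatment: 24 hr with compounds in DMSO at 37 C. Detection: ONE-Glo luminescence.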

Assay [8] addresses Acetylcholinesterase (Homo sapiens) (UniProt P22303). Description: Acetylcholinesterase (AChE) small molecule antagonists: colormetric cell-based qHTS assay (AID 1347395; calls by dose curve; further: nearly all actives have a fitted effect of over 30% in size). An outline of the steps: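 In this cell-based qHTS, attached SH-SY5Y cells were treated with test chemicals for 30 min, after which acetylthiocholine hydrolysis was followed by DTNB colour development over 90 min at 37 C.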

The target is the same in assay [9]. The experiment in a line: Acetylcholinesterase (AChE) small molecule antagonists: enzyme-based qHTS assay (AID 1347397; calls by dose curve; further: nearly all actives have a fitted effect of over 55% in size). Particulars: Potency: AChE enzyme activity inhibition. An outline of the steps: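 Colorimetric DTNB read-out of thiocholine released from acetylthiocholine by recombinant human AChE (50 mU/mL as dispensed). Compounds were preincubated 30 min at RT before substrate/DTNB addition, with a 10 min RT reaction.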

Assay [10] shares this target. The experiment in a line: Acetylcholinesterase (AChE) small molecule antagonists: fluorescence cell-based qHTS assay (AID 1347398; calls by dose curve; further: nearly all actives have a fitted effect of over 50% in size). The settings on record: Potency: AChE activity. The method in brief:
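SH-SY5Y, 2,000 cells/well, attached overnight; cmpd 30 min 37 C; acetylthiocholine/Thiolite Green cocktail 40 min RT; fluorescence Ex/Em 490/520 nm.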

For assay [11] the target is unchanged. Description: Acetylcholinesterase (AChE) small molecule antagonists: enzyme-based qHTS assay with human liver microsomes (AID 1347399; calls by dose curve; further: nearly all actives have a fitted effect of over 60% in size). Particulars: Potency: qHTS inhibition. An outline of the steps:
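Recombinant human AChE (50 mU/mL in the enzyme mix) and human liver microsomes (0.25 mg/mL final) were preincubated with compound and NADPH (0.25 mg/mL final) for 30 min at 37 C. Acetylthiocholine/DTNB was then added; thiocholine was read colorimetrically after 10 min at room temperature.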

Assay [12] concerns the target Cytochrome P450 2C19 (Homo sapiens) (UniProt P33261). The experiment in a line: Cytochrome P450 Family 2 Subfamily C Member 19 (CYP2C19) small molecule antagonists: luciferase reporter qHTS assay (AID 1671197). Further: nearly all actives have a fitted effect of over 65% in size. Further: potency means the concentration at half of the fitted maximal effect. The method in brief:
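First, compounds are pinned into enzyme-substrate mix and held 10 min at room temperature. Second, NADPH regeneration solution is added and plates incubate 1 h at 37C. Third, detection reagent is added and luminescence read after 20 min.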
For orientation: In a reporter assay the amount or activity of a reporter protein is the signal.

For assay [13], the target named is Cytochrome P450 2C9 (Homo sapiens) (UniProt P11712). Description: Cytochrome P450 Family 2 Subfamily C Member 9 (CYP2C9) small molecule antagonists: luciferase reporter qHTS assay (AID 1671198). Further: nearly all actives have a fitted effect of over 50% in size. Further: potency means the concentration at half of the fitted maximal effect. An outline of the steps: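 P450-Glo proluciferin substrate with CYP2C9 enzyme; 10 min RT preincubation, then NADPH regeneration 1 h at 37C; luciferin detection reagent 20 min RT, luminescence in relative luminescence units.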
Cytochrome P450 2C9 (Homo sapiens), sequence (P11712 whole entry, looked up): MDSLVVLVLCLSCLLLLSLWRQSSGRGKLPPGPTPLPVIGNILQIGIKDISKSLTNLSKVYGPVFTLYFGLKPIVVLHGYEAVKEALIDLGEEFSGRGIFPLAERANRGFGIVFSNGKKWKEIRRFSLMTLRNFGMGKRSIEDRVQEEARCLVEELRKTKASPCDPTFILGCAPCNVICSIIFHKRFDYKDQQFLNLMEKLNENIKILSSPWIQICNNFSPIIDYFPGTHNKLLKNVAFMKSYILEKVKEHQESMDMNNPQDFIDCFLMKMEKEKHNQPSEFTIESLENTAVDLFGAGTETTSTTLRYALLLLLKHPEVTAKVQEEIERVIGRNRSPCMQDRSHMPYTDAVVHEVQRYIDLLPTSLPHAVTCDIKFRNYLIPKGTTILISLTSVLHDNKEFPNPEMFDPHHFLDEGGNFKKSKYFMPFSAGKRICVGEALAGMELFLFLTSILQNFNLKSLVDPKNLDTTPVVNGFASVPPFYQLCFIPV

For assay [14], the target named is Cytochrome P450 1A2 (Homo sapiens) (UniProt P05177). Description: Cytochrome P450 Family 1 Subfamily A Member 2 (CYP1A2) small molecule antagonists: luciferase reporter qHTS assay (AID 1671199). Further: nearly all actives have a fitted effect of over 50% in size. Further: potency means the concentration at half of the fitted maximal effect. The method in brief: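 Read-out is luminescence from luciferin detection reagent (20 min) proportional to CYP1A2 activity; compounds in DMSO preincubated 10 min with enzyme and proluciferin substrate, then NADPH regeneration solution, 1 h, room temperature.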
Cytochrome P450 1A2 (Homo sapiens), sequence (P05177 whole entry, looked up): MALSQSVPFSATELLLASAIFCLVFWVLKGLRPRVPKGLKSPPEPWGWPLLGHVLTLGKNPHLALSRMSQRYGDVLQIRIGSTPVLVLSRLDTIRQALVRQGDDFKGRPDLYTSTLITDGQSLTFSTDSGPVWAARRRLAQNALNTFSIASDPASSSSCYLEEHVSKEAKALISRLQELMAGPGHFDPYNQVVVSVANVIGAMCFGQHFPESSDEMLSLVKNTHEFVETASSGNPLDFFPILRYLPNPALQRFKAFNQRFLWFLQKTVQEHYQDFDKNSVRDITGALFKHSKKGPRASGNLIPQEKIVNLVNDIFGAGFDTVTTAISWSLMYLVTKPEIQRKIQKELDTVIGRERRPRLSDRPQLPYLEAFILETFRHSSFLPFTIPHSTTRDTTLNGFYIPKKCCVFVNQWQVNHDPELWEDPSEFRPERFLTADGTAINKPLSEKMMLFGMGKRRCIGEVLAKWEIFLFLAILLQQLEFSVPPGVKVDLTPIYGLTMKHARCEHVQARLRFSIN

The target of assay [15] is Voltage-gated inwardly rectifying potassium channel KCNH2 (Homo sapiens) (UniProt Q12809). The experiment in a line: Human Ether-a-go-go-Related Gene (hERG) channel small molecule antagonists: fluorescence cell-based qHTS assay (AID 1671200). The method in brief:
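Cell line hERG-U2OS; dye FluxOR II, 1 h RT dark; Tl+ stimulus; ex 480/em 540 nm, read each second for 2 min.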
(Block of hERG is tested as a sign of cardiac risk.)

Assay [16] deals with Cytochrome P450 3A4 (Homo sapiens) (UniProt P08684). Description: Cytochrome P450 Family 3 Subfamily A Member 4 (CYP3A4) small molecule antagonists: luciferase reporter qHTS assay (AID 1671201). An outline of the steps:
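Room-temperature assay throughout: 10 min compound–enzyme/substrate preincubation, 1 h reaction after NADPH regeneration solution, 20 min detection. Luciferin formed from proluciferin substrate is quantified by luminescence.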

Assay [17] deals with Cytochrome P450 2D6 (Homo sapiens) (UniProt P10635). Description: Cytochrome P450 Family 2 Subfamily D Member 6 (CYP2D6) small molecule antagonists: luciferase reporter qHTS assay (AID 1671196). Further: nearly all actives have a fitted effect of over 50% in size. Further: potency means the concentration at half of the fitted maximal effect. An outline of the steps:
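Chemicals tested for interference with CYP2D6 activity; proluciferin substrate, NADPH regeneration, 1 h at room temperature, luminescent detection.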

A number with no mark means an inactive call. Results filed as inconclusive are left out. Activity calls are given as the source filed them. Unless noted, the call rests on the fitted dose curve; in most records, active means well fitted curve in the direction sought with a large enough effect in the repeat runs; inconclusive means weak or mixed curves; inactive means no such curve, though single readings can be large; an effect the other way counts as inactive or inconclusive.

Thyrotropin-releasing hormone receptor (Homo sapiens), sequence (P34981 whole entry, looked up): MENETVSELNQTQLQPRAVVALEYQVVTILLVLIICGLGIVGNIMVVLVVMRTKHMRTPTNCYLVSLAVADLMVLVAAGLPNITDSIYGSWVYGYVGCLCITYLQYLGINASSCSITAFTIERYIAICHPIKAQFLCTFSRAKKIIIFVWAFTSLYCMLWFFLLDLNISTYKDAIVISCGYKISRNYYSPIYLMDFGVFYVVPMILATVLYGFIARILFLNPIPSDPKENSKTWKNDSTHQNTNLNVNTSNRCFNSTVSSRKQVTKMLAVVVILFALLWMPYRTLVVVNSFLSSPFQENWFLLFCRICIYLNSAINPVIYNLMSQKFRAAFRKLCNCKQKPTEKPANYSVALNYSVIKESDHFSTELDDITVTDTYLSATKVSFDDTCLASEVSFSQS
Cytochrome P450 3A4 (Homo sapiens), sequence (P08684 whole entry, looked up): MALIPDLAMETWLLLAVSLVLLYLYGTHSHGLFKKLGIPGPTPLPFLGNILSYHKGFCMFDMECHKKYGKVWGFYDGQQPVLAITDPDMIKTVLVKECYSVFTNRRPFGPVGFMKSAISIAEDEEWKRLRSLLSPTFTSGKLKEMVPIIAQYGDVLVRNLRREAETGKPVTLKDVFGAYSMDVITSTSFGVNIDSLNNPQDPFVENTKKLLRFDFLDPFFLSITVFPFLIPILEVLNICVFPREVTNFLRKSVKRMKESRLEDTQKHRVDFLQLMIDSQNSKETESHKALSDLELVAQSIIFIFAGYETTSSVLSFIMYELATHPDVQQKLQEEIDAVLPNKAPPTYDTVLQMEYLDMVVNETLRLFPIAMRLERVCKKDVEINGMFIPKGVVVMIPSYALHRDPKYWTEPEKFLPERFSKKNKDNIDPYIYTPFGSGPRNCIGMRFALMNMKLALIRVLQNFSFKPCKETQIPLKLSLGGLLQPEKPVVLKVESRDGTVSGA
Voltage-gated inwardly rectifying potassium channel KCNH2 (Homo sapiens), sequence (Q12809 whole entry, looked up): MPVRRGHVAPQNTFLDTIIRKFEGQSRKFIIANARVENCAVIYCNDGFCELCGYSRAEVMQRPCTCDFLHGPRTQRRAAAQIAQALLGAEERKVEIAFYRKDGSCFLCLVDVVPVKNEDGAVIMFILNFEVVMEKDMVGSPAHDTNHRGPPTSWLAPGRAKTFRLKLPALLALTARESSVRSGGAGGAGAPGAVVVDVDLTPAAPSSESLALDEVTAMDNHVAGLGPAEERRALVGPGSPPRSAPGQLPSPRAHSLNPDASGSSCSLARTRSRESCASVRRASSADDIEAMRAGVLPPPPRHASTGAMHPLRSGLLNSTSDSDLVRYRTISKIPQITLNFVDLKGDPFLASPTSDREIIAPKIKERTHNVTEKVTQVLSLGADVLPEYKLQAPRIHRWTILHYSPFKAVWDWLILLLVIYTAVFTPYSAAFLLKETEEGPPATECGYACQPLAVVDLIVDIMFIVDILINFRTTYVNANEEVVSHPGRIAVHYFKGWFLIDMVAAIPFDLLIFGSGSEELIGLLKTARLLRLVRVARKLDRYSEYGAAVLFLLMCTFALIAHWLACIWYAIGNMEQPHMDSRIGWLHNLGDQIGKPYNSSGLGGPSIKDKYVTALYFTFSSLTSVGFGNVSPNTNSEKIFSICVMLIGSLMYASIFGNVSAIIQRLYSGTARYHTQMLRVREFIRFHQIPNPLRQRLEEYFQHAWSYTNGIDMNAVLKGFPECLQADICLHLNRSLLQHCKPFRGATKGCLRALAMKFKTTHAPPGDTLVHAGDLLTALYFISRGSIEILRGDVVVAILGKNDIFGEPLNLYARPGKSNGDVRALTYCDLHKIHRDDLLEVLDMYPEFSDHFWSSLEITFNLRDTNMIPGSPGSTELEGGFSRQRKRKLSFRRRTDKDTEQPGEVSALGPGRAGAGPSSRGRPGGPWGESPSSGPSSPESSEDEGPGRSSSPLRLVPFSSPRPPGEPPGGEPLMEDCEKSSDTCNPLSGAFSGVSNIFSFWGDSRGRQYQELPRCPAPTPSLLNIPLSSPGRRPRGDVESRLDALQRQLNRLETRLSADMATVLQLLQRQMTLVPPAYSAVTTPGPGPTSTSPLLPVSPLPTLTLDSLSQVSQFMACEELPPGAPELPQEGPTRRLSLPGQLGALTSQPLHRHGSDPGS
Cytochrome P450 2D6 (Homo sapiens), sequence (P10635 whole entry, looked up): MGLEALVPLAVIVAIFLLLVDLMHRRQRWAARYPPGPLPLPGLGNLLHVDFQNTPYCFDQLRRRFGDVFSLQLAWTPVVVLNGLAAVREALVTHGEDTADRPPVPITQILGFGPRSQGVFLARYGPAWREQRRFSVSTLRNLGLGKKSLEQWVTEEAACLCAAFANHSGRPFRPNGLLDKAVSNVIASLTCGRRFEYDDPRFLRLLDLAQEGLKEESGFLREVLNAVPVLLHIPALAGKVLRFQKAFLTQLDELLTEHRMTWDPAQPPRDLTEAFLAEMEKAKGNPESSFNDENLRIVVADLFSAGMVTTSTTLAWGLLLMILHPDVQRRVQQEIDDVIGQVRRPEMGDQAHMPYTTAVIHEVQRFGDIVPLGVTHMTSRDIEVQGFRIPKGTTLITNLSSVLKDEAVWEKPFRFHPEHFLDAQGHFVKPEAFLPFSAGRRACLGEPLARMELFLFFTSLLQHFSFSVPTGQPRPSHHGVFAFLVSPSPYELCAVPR
Acetylcholinesterase (Homo sapiens), sequence (P22303 whole entry, looked up): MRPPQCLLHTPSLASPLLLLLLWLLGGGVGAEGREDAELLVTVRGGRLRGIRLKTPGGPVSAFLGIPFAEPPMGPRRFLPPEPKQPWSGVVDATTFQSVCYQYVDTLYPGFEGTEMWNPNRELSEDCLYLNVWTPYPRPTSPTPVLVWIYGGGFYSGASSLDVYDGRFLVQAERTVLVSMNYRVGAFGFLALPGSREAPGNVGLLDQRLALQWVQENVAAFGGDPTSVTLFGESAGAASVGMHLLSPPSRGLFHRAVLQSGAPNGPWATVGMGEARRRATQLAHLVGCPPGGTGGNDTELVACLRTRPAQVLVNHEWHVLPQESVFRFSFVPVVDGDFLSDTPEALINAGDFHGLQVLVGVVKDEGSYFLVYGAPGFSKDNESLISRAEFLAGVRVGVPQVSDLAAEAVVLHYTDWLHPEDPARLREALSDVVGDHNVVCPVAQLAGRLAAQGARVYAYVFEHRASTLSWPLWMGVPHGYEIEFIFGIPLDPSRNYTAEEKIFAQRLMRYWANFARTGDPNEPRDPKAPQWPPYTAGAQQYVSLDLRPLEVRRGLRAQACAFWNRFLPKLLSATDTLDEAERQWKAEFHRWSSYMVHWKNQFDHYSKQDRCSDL
Cytochrome P450 2C19 (Homo sapiens), sequence (P33261 whole entry, looked up): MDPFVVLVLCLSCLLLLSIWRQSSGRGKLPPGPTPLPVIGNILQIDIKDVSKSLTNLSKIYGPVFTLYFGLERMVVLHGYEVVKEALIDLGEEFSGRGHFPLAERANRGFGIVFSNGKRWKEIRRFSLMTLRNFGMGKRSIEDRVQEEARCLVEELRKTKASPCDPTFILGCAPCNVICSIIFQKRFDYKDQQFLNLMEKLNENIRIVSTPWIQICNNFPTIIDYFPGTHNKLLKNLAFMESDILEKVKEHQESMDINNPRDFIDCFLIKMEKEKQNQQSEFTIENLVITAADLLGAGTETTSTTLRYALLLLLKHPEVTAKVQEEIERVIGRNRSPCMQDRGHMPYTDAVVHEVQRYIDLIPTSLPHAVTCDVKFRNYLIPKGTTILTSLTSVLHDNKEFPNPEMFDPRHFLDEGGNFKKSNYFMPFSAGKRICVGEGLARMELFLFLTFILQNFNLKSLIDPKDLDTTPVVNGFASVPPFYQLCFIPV

Take `COC(=O)C(C)N(C(=O)Cc1ccccc1)c1c(C)cccc1C` (stereo unspecified): the Potency entry in assay [1], in assay [2], in [3], in [4], in [5] and in [6] was “inactive” each time. Moreover, the Potency entry in assay [8], in [9], in [10], in assay [11], in assay [14] and in [15] was “inactive” each time. Also, the Potency entry in [16] was “inactive”. For the same compound, the Potency in [7] was 10.9 µM (active); in assay [12] it was 3.56 µM (active); in assay [13], 22.4 µM (active).
For `CCCCN=C=O`, the Potency result in assay [1], in [2], in [3], in [4], in assay [5] and in assay [6] was “inactive” each time. The Potency result in [7], in [8], in assay [9], in [10], in assay [11] and in [17] was “inactive” throughout. Also, the Potency entry in assay [13], in assay [15] and in assay [16] was “inactive” in each case. In assay [12], the Potency was 35.2 µM (active).
Take `CC(C)=CCOc1c2occc2cc2ccc(=O)oc12`: the Potency entry in [1], in assay [2], in assay [3], in assay [4], in [5] and in assay [6] was “inactive” in each case. Besides, the Potency entry in assay [7], in assay [8], in [9], in assay [10] and in assay [11] was “inactive” each time. Moreover, the Potency in assay [17] is 4.9 µM (active); in assay [12] it was 4.36 µM (active); in assay [13], 0.617 µM (active); in [14], 229 nM (active).
As for `CCOP(O)OCC`, the Potency entry in assay [1], in [2], in assay [3], in assay [4], in [5] and in assay [6] was “inactive” in each case. Further, the Potency result in [7], in assay [8], in assay [9], in [10], in [11] and in assay [17] was “inactive” throughout. The Potency entry in [12], in assay [13], in assay [14], in [15] and in assay [16] was “inactive” in each case.
In the case of `C=CC(C)=O`, the Potency result in assay [1], in assay [2], in assay [3], in assay [4], in [5] and in assay [6] was “inactive” in each case. For the same compound, the Potency entry in assay [7], in [8], in assay [9], in assay [10], in assay [11] and in assay [17] was “inactive” each time. The Potency entry in [13], in assay [15] and in assay [16] was “inactive” in each case.
`CC1Sc2c(C(=O)O)c(=O)c3cc(F)c(N4CCNCC4)cc3n21` (stereo unspecified): the Potency result in assay [1], in [2], in [3], in assay [4], in assay [5] and in [6] was “inactive” throughout. The Potency result in assay [7], in [8], in assay [9], in assay [10], in assay [11] and in [17] was “inactive” throughout. The Potency entry in assay [12], in assay [14], in assay [15] and in assay [16] was “inactive” in each case.
Turning to `Clc1cccc2ccccc12`, the Potency entry in [1], in assay [2], in assay [3], in [4], in [5] and in assay [6] was “inactive” each time. Moreover, the Potency entry in [7], in assay [8], in [9], in [10], in assay [11] and in [17] was “inactive” in each case. In addition, the Potency entry in assay [12], in [13], in assay [15] and in assay [16] was “inactive” throughout.
